Laboratory results reported in PubChem BioAssay AID1275 (Emory University Molecular Libraries Screening Center, 2008).
Screen size: about 1,000 compounds; about 160 (16%) were called active. How the calls were made is not given here. The list shows a part of the results.

biological target: Neutrophil cytosol factor 1 (Homo sapiens) (UniProt P14598); assay: blockers of ligand binding to p47phox – biochemical, NADPH oxidase regulatory subunit, fluorescence polarization, dose response (AID 1275); details: at 12.5 µM
Sequence (P14598 whole entry, looked up): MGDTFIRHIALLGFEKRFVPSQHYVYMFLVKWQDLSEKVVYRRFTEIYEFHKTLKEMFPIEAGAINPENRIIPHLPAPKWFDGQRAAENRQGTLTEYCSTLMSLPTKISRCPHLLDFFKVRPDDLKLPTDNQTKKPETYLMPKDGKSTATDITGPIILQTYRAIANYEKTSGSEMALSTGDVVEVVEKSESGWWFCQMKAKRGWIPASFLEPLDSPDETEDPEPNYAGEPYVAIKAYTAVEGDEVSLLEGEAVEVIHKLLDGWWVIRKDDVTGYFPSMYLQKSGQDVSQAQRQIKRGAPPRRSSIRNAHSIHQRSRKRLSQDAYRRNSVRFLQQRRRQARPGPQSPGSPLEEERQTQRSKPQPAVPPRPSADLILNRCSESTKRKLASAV

Percent of control, lower = inhibition, active:
N#CC(C#N)=C1C=C2C=C(N3CCCCC3)CCC2CC1 (stereo unspecified) 107
Cc1ccc(-n2c(C)cc(C3N=C(N)Nc4nc5ccccc5n43)c2C)c(C)c1 (stereo unspecified) 66.2
CCN1CCN(Cc2ccc(NC(=O)c3ccc(C)c(NC(=O)c4c[nH]c5cc(C(F)(F)F)ccc5c4=O)c3)cc2C(F)(F)F)CC1 53.8
CN(C)c1ccc(/C=C/C(=O)c2cc(Cl)ccc2O)cc1 50.8
Cc1ccc2cc3c(N)c4c(C)ccc(C)c4nc3nc2c1 51.8
CN(C)c1ccc(/C=C(\C#N)C(=O)c2ccccc2)cc1 69.6
